Experimental data: PubChem BioAssay
Active and inactive are the calls of the source. Unless noted, no rule for the calls is given here.

Legend:
[1] = tested on: Wnt5a (protein binding on small-molecule microarray); assay: small molecules binding Wnt5a protein – biophysical, small-molecule microarray, 635/667 nm fluorescence, primary screen (AID 1142); details: 635 nm fluorescence, higher = more signal;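 also: fluorescence read at 667 nm with signal to noise per printed feature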
[2] = ATP-based viability of Huh7 replicon cells – cell-based, CellTiter-Glo luminescence, basal, 48 h, cytotoxicity control for HCV replication inhibitor project, primary screen (AID 1143); details: higher = more signal, called active from +8 up or from −8 down;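 also: Huh7 hepatoma cells carrying a hepatitis C replication reporter with no stimulus; test concentration not given here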
[3] = Pseudomonas biofilm growth suppression – PAO1 strain, BacTiter-Glo luminescence, LB-PBS, primary screen (AID 1144); details: P. aeruginosa PAO1 biofilm, 12 h, higher = more signal
[4] = basal CRE-LacZ reporter activity in PC12 – cell-based, unstimulated, primary screen (AID 1145); details: no forskolin, luminescence, 4.5 h, higher = more signal, called active from +8 up or from −8 down
[5] = forskolin-driven CRE-LacZ activity in PC12 – cell-based, CRE-LacZ reporter, forskolin-stimulated, primary screen (AID 1146); details: luminescence, 4.5 h, higher = more signal, called active from +8 up or from −8 down;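 also: PC12 cells with 6xCRE LacZ reporter stimulated by forskolin 10 µM; beta-galactosidase reporter signal reflecting CREB driven transcription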
[6] = molecular target: Streptavidin (Streptomyces avidinii) (UniProt P22629); assay: compounds binding control protein streptavidin – biophysical, small-molecule microarray, 635/667 nm fluorescence, artefact control for SMM compound annotation, primary screen (AID 1147); details: higher = more signal;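 also: signal reflects streptavidin binding to arrayed compounds as a control protein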
[7] = probe aInhba binding on compound microarray – biochemical, small-molecule microarray, 635/667 nm fluorescence, primary screen (AID 1148); details: higher = more signal;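 also: score merges 667nm spot fluorescence with signal-to-noise for antibody binding to printed compounds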
Torsin-1A (Homo sapiens) [8] = molecular target: Torsin-1A (Homo sapiens) (UniProt O14656); assay: TOR1A wild-type binding on microarray – cell lysate, small-molecule microarray, lysate, 635/667 nm, primary screen (AID 1149); details: COS7 hTOR1A-WT lysate, 635 nm fluorescence, higher = more signal
Torsin-1A (Homo sapiens) [9] = molecular target: Torsin-1A (Homo sapiens) (UniProt O14656); assay: torsin A mutant lysate binding on microarrays – cell lysate, small-molecule microarray, COS7 lysate, 635/667 nm fluorescence, primary screen (AID 1150); details: COS7 hTOR1A mutant lysate, 635 nm fluorescence, higher = more signal;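 also: score pools 667 nm emission and signal to noise measuring lysate protein binding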
[10] = tested on: Sonic hedgehog protein (Shh); assay: Sonic hedgehog microarray binding compounds – biochemical, small-molecule microarray, 635/667 nm fluorescence, primary screen (AID 1151); details: 635 nm fluorescence, higher = more signal;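 also: Shh protein binding to compounds spotted on small-molecule microarray slides; score combines spot fluorescence intensity with signal-to-noise across triplicate slides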
[11] = optical density shifts of acrAB sulA E. coli – strain DRC41, OD650, 48 h, E. coli filamentation inducer project, primary screen (AID 1152); details: higher = more signal, called active from +8 up or from −8 down;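 also: E. coli MC1000 strain DRC41 lacking acrAB efflux pump and sulA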
[12] = probe aLefty1 binding on compound microarray – biochemical, small-molecule microarray, 635/667 nm fluorescence, primary screen (AID 1153); details: higher = more signal;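 also: score merges spot fluorescence with signal-to-noise ratio from the scanned slide images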
[13] = plasmodial surface anion channel blockers, osmotic lysis – cell-based, P. falciparum Indochina, OD700, 1 h, primary screen (AID 1154); details: P. falciparum Indochina infected RBC osmotic lysis, higher = more signal, called active from +8 up or from −8 down
[14] = plasmodial surface anion channel blockers, osmotic lysis – cell-based, P. falciparum Indochina, OD700, 2 h, primary screen (AID 1155);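 also: lysis reports solute entry through the parasite surface anion channel PSAC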; details: P. falciparum Indochina infected erythrocytes, higher = more signal, called active from +8 up or from −8 down
[15] = changes in parasitized red cell lysis, either direction – P. falciparum Indochina, OD700, 3 h, PSAC antagonist project, primary screen (AID 1156); details: P. falciparum-infected erythrocytes, osmotic lysis, higher = more signal, called active from +8 up or from −8 down
[16] = plasmodial surface anion channel blockers, osmotic lysis – cell-based, P. falciparum Indochina, OD700, 18 h, primary screen (AID 1157); details: P. falciparum Indochina infected erythrocytes, osmotic lysis OD700, 18 h; higher = more signal, called active from +8 up or from −8 down
[17] = S6 kinase pathway phospho-S6 level changes – cell-based, A549, cytoblot, luminescence, serum-stimulated, primary screen (AID 1158); details: 5 h, higher = more signal;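 also: serum-stimulated A549 lung adenocarcinoma cells; signal is phosphorylated S6 detected by cytoblot immunostaining with HRP secondary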
[18] = molecular target: NADPH oxidase 2 (Homo sapiens) (UniProt P04839); assay: compounds shifting NOX2 Amplex Red fluorescence – cell-based, HEK293-NOX2, PMA-stimulated, NOX inhibitor project, primary screen (AID 1159); details: 45 min, higher = more signal, called active from +8 up or from −8 down; also: test concentration not given here
[19] = molecular target: NADPH oxidase 4 (Homo sapiens) (UniProt Q9NPH5); assay: compounds shifting NOX4 Amplex Red fluorescence – cell-based, HEK293-NOX4, tetracycline-induced, NOX inhibitor project, primary screen (AID 1160); details: HEK293-NOX4, Amplex Red H2O2 fluorescence, 45 min; higher = more signal, called active from +8 up or from −8 down
[20] = molecular target: NADPH oxidase 5 (Homo sapiens) (UniProt Q96PH1); assay: compounds shifting NOX5 Amplex Red fluorescence – cell-based, HEK293-NOX5, NOX inhibitor project, primary screen (AID 1161); details: HEK293-NOX5, ionomycin, 45 min, higher = more signal
Sequence of NADPH oxidase 5 (Homo sapiens) (Q96PH1 whole entry, looked up): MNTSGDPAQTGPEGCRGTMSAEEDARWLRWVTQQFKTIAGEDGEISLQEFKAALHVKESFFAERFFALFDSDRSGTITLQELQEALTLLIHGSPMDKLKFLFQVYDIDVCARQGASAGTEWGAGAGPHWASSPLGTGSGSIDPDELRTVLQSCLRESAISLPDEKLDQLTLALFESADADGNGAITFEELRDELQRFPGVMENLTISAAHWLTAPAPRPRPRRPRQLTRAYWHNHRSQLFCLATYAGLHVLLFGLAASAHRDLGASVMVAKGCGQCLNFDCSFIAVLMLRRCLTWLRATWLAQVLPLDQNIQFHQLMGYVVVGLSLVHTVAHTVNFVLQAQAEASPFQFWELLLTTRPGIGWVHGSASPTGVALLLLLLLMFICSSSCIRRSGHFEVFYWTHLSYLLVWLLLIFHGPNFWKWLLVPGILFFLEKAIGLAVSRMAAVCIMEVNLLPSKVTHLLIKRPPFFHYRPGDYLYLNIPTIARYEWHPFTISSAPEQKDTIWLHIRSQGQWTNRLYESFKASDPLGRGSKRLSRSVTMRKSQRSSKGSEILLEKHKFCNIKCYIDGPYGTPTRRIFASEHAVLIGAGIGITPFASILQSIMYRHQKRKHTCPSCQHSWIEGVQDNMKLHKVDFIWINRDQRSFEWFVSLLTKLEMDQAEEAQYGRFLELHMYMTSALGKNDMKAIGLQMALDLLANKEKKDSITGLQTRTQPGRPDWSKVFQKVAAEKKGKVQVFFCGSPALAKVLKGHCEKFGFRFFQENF

Sequence of Streptavidin (Streptomyces avidinii) (P22629 whole entry, looked up): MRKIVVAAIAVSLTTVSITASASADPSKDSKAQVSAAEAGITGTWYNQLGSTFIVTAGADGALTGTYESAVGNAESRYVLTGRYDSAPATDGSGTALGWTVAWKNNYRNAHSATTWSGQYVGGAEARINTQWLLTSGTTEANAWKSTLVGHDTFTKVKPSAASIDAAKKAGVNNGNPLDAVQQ
Sequence of NADPH oxidase 4 (Homo sapiens) (Q9NPH5 whole entry, looked up): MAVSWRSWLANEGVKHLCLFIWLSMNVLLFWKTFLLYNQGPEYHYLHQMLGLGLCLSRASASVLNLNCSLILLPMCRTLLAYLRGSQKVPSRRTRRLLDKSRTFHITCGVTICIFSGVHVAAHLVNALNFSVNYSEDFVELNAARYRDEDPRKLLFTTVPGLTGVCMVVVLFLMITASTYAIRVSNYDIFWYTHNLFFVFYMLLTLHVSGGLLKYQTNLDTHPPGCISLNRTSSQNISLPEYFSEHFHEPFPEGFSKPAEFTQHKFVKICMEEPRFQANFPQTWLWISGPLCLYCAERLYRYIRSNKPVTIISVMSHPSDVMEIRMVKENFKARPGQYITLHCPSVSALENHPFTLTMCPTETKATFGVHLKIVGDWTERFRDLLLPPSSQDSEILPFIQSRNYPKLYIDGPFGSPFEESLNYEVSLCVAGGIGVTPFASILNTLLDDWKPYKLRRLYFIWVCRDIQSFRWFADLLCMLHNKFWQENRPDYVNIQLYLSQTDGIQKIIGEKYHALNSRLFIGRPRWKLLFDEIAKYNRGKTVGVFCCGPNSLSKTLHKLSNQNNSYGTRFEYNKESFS
Sequence of NADPH oxidase 2 (Homo sapiens) (P04839 whole entry, looked up): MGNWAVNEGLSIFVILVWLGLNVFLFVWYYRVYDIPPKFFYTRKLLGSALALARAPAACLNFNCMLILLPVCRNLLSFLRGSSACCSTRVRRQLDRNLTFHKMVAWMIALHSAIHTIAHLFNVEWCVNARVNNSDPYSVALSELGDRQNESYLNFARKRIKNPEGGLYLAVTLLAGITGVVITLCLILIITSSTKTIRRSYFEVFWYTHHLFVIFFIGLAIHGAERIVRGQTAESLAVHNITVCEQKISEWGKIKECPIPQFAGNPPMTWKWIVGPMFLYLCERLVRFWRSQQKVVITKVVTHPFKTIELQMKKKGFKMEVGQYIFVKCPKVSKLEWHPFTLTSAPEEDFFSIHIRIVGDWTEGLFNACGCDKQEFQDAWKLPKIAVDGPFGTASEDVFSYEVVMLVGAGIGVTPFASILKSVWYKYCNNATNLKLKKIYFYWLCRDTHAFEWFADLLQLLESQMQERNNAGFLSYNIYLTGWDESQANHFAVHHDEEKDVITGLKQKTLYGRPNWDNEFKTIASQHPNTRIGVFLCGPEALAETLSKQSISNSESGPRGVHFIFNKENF
Sequence of Torsin-1A (Homo sapiens) (O14656 whole entry, looked up): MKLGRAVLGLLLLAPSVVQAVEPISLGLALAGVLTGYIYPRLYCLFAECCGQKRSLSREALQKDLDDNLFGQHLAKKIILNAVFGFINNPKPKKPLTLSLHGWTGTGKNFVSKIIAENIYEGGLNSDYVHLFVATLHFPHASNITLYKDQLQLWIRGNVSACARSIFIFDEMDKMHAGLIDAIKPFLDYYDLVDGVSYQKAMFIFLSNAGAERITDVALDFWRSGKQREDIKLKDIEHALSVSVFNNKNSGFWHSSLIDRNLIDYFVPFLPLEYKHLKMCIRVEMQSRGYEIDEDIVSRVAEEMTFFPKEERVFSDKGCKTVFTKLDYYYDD

Row | SMILES | composite z-score [1] | z-score [2] | z-score [3] | z-score [4] | z-score [5] | composite z-score [6] | composite z-score [7] | composite z-score (Torsin-1A (Homo sapiens) [8]) | composite z-score (Torsin-1A (Homo sapiens) [9]) | composite z-score [10] | z-score [11] | composite z-score [12] | z-score [13] | z-score [14] | z-score [15] | z-score [16] | z-score [17] | z-score [18] | z-score [19] | z-score [20]
1 | [N-]=[N+]=NCc1ccccc1C[C@]1(C(=O)N2CCCCC2)N=C(c2ccc(OCCCO)cc2)O[C@H]1c1ccccc1 | 0.601 | -5.06 (inactive) | -0.307 (inactive) | -0.0017 (inactive) | -0.964 (inactive) | 0.483 | -0.0471 | 0.81 | 0.139 | -0.655 | 0.74 (inactive) | 0.118 | 20.4 (active) | 5.49 (inactive) | 3.48 (inactive) | 2.04 (inactive) | 1.38 | -1.16 (inactive) | -0.0602 (inactive) | -0.924
2 | CC(C)N1CC=CC23O[C@@H]4C=CCCOC(=O)C4[C@H]2C(=O)N(CCCCCO)[C@@H]3C1=O (stereo not given in full) | -0.135 | 0.317 (inactive) | -1.18 (inactive) | 0.199 (inactive) | -0.695 (inactive) | 1.88 | -0.224 | -1.35 | -1.12 | 0.0551 | 0.952 (inactive) | -0.0186 | 1.42 (inactive) | 0.261 (inactive) | 2.21 (inactive) | 0.455 (inactive) | 1.35 | 1.42 (inactive) | 0.356 (inactive) | 1.48
3 | COCCCNC(=O)[C@@]1(Sc2ccc(C)cc2)CC(=O)N(C2CCCCC2)[C@@H]1c1ccc(CO)cc1I | 0.0699 | -1.41 (inactive) | 0.134 (inactive) | -0.258 (inactive) | 1.17 (inactive) | 0.404 | 0.541 | 0.0619 | 0.401 | 0.993 | -0.251 (inactive) | -0.649 | 4.53 (inactive) | 0.678 (inactive) | 0.0232 (inactive) | 0.5 (inactive) | -0.0285 | 0.625 (inactive) | -0.102 (inactive) | 1.43
4 | CC(C)C[C@H]1NC(=O)[C@H](Cc2ccccc2)NC(=O)[C@@]23C(=O)N[C@@H](Cc4ccccc4)C2[C@H](C)[C@@]2(C)O[C@H]2C3/C=C/C/C=C\CNC1=O (stereo not given in full) | 0.116 | -1.29 (inactive) | 0.338 (inactive) | 0.67 (inactive) | 0.105 (inactive) | 0.494 | -0.0552 | 0.471 | 0.855 | 0.889 | -1 (inactive) | -0.145 | 0.133 (inactive) | -0.209 (inactive) | 0.0708 (inactive) | -0.308 (inactive) | -0.129 | 1.05 (inactive) | 0.819 (inactive) | -1.37
5 | Cc1ccc(S(=O)(=O)N2[C@@H](c3ccccc3)C(C(=O)O)=CC[C@H]2c2ccc(C#N)cc2)cc1 | 0.111 | -0.478 (inactive) | -0.236 (inactive) | -0.275 (inactive) | -0.551 (inactive) | 0.0546 | -0.148 | 0.834 | 2.1 | -0.133 | -1.22 (inactive) | 0.114 | 4.02 (inactive) | 1.42 (inactive) | 1.6 (inactive) | 0.559 (inactive) | -0.316 | -0.229 (inactive) | -1.62 (inactive) | -1.54
6 | COCCOC(=O)N1C(=O)[C@@]2(c3cc(C#CC4(O)CCCCCC4)ccc31)[C@H](c1ccc(OCCO)cc1)N1[C@H](c3ccccc3)[C@H](c3ccccc3)OC(=O)[C@H]1[C@@H]2C(=O)N1CCCCCCC1 | 0.539 | -4.81 (inactive) | -0.227 (inactive) | 0.212 (inactive) | -0.325 (inactive) | 1.68 | 1.63 | 1.12 | 1.12 | 2 | 0.148 (inactive) | 2.52 | 2.18 (inactive) | 2.02 (inactive) | 0.736 (inactive) | 1.02 (inactive) | 0.49 | 0.707 (inactive) | -1.45 (inactive) | 0.0377
7 | CC(=O)n1cc(C(O)C2C=CC3C(=O)N(c4ccccc4)C(=O)C3N2Nc2ccccc2F)c2ccccc21 (stereo not given) | -0.296 | -3.27 (inactive) | -1.69 (inactive) | -0.172 (inactive) | 0.499 (inactive) | 0.0289 | -0.157 | -0.561 | 0.495 | -0.813 | 0.506 (inactive) | -0.147 | 8 (active) | 1.04 (inactive) | 0.0784 (inactive) | -0.0595 (inactive) | 0.988 | -1.82 (inactive) | -3.23 (inactive) | -0.614
8 | COc1ccc(CCNC(=O)[C@@]2(C)c3ccccc3C(=O)N(Cc3cc(C(F)(F)F)cc(C(F)(F)F)c3)[C@H]2c2ccc(CO)cc2)cc1 | 0.024 | -5.45 (inactive) | 0.603 (inactive) | 1.18 (inactive) | -0.896 (inactive) | -0.404 | -0.102 | 0.602 | 1.52 | 0.198 | 1.28 (inactive) | -0.216 | 8.19 (active) | 0.566 (inactive) | 1.85 (inactive) | -0.388 (inactive) | 2.76 | -3.19 (inactive) | -1.7 (inactive) | -2.75
